In the supplement of paper PMC12494721 one finds growth data, which are given here for 37 compounds.

Counter-ions that a name gives are not always drawn.

One assay has as its system Clostridium sporogenes DSM 1664. Description: growth (OD595) fold change vs plate DMSO controls (fold change (ratio)); higher = more growth. To be noted: 20 µM; incubation time: 27 h, anaerobic, 37 °C. In short, it runs like this:
(§1)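 Growth is expressed as the fold change relative to the median of the DMSO control wells on each plate. Cultures in mGAM were grown anaerobically in 96-well plates for 27 h at 37 °C, shaken, and read at 595 nm. Readings were blank-subtracted, corrected for compound background with 20 µM compound solutions in water, and converted to OD with a calibration factor of 5. Fold changes above 1.5 were set to NA, and each value is the mean of 2 biological replicates.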
Turning to `CCCC(C)(COC(N)=O)COC(=O)NC(C)C` (centres undefined) [Carisoprodol], the growth was determined as 1.03.
As for `CCC1(c2cccc(O)c2)CCCCN(C)C1` (centres undefined) [Meptazinol hydrochloride], the growth is 0.881.
On the same count and under the same terms, for `CC(C)(C)NCC(O)c1ccccc1Cl` (centres undefined) [Tulobuterol hydrochloride] the value was 1.21; for `C[C@]12CCC(=O)C(O)=C1CC[C@@H]1[C@@H]2CC[C@]2(C)C(=O)CC[C@@H]12` [Formestane], 1.03.
With `C=C(C)[C@@H]1[C@H]2OC(=O)[C@@H]1[C@]1(O)C[C@H]3O[C@]34C(=O)O[C@H]2[C@]14C` [Picrotoxinin], the growth came out at 1.
With `CCOc1cc(Oc2ccc(C(F)(F)F)cc2Cl)ccc1[N+](=O)[O-]`, the growth was 1.13.
The same measure, in the same setting: as for `O=C(O)C(F)(F)C(F)(F)C(F)(F)C(F)(F)C(F)(F)C(F)(F)C(F)(F)C(F)(F)C(F)(F)F` [PFDeA (Perfluorodecanoic acid)], the figure is 1.11; as for `CC[C@@H](CO)NC(=O)[C@@H]1C=C2c3cccc4[nH]cc(c34)C[C@H]2N(C)C1` [Methylergometrine maleate], 1.08; as for `O=C(O)C(F)(F)C(F)(F)C(F)(F)C(F)(F)C(F)(F)C(F)(F)C(F)(F)F` [PFOA (Perfluorooctanoic acid)], 0.946.
Same read-out and setting: for `COc1ccc2c(c1)[C@]13CCCC[C@@H]1[C@H](C2)N(C)CC3` [Dextromethorphan hydrobromide monohydrate] the value was 1.05.
On the same count and under the same terms, for `CCOP(=S)(OCC)Oc1cc(C)nc(C(C)C)n1` the value was 0.996; for `CC(=O)NC1CCSC1=O` (centres undefined) [Citiolone], 1.15.
For `CCCCN(CCCC)N=O` [DBNA (N-nitrosodibutylamine)], the growth is 0.789.
On the same count and under the same terms, as for `CC[C@H](C)[C@H]1O[C@]2(C=C[C@@H]1C)C[C@@H]1C[C@@H](C/C=C(\C)[C@@H](O[C@H]3C[C@H](OC)[C@@H](O[C@H]4C[C@H](OC)[C@@H](O)[C@H](C)O4)[C@H](C)O3)[C@@H](C)/C=C/C=C3\CO[C@@H]4[C@H](O)C(C)=C[C@@H](C(=O)O1)[C@]34O)O2.CO[C@H]1C[C@H](O[C@H]2[C@H](C)O[C@@H](O[C@@H]3/C(C)=C/C[C@@H]4C[C@@H](C[C@]5(C=C[C@H](C)[C@@H](C(C)C)O5)O4)OC(=O)[C@@H]4C=C(C)[C@@H](O)[C@H]5OC/C(=C\C=C\[C@@H]3C)[C@]54O)C[C@@H]2OC)O[C@@H](C)[C@@H]1O`, the figure is 1.09; as for `C=CCC1(CC(C)C)C(=O)NC(=O)NC1=O` [Butalbital], 1.07; as for `NCC(CC(=O)O)c1ccc(Cl)cc1` (centres undefined) [Baclofen], 1.11.
On to `N#Cc1cc(Br)c(O)c(Br)c1`, for which the growth was 0.976.
Still for that read-out and setting: as for `N#CC(CCc1ccc(Cl)cc1)(Cn1cncn1)c1ccccc1` (centres undefined), the figure is 1.11; as for `CN(C)C(=O)Oc1ccc[n+](C)c1` [Pyridostigmine iodide], 1.02.
On to `CC(C)C[C@H](CN)CC(=O)O` [Pregabalin], for which the growth is 0.96.
On the same count and under the same terms, for `Clc1ccc(C(OCCN2CCCCC2)c2ccccc2)cc1` (centres undefined) [Cloperastine hydrochloride] the value was 1.14; for `O=[N+]([O-])c1ccc2ccc3cccc4ccc1c2c34` [1-Nitropyrene], 0.638; for `COCC(=O)N(c1c(C)cccc1C)C(C)C(=O)OC` (centres undefined), 0.957.
As for `CCCN1C[C@H](CSC)C[C@@H]2c3cccc4[nH]cc(c34)C[C@H]21` [Pergolide mesylate], the growth worked out at 0.995.
Still for that read-out and setting: for `COc1cc(OC)nc(NC(=O)NS(=O)(=O)c2ncccc2C(=O)N(C)C)n1` the value was 1.19.
In the case of `CNC(C)(C)Cc1ccccc1` [Mephentermine hemisulfate], the growth is 1.05.
Same read-out and setting: as for `CC1(C)C(C=C(Cl)Cl)C1C(=O)OC(C#N)c1ccc(F)c(Oc2ccccc2)c1` (mixture of isomers), the figure is 0.877.
As to `CCC1(CC)C(=O)C=CNC1=O` [Pyrithyldione], the growth stood at 0.889.
Still for that read-out and setting: as for `COP(=S)(OC)Oc1nc(Cl)c(Cl)cc1Cl`, the figure is 1.02.
Same read-out and setting: for `Nc1nc(N)nc(NC2CC2)n1` [Cyromazine] the value was 1.07; for `ClC1C(Cl)C(Cl)C(Cl)C(Cl)C1Cl` (centres undefined), 1.06; for `CCCN(CCC)C(=O)SCc1ccccc1`, 1.02.
On the same count and under the same terms, as for `Cc1ccccc1[N+](=O)[O-]` [2-Nitrotoluene], the figure is 0.884.
Consider `c1cc2ccc3cccc4ccc(c1)c2c34` [Pyrene], for which the growth is 1.01.
Regarding `COc1cccc(C2(O)CCCCC2CN(C)C)c1` (centres undefined) [Tramadol hydrochloride], the growth is 1.04.
Take `NC(=O)CN1CC(O)CC1=O` (centres undefined) [Oxiracetam]: the growth is 0.902.
As for `O=C(NC(=O)c1c(F)cccc1F)Nc1ccc(Cl)cc1`, the growth amounted to 1.04.

In the next assay the test system is Escherichia coli IAI1. The description is as above. To be noted: 20 µM; incubation time: 27 h, anaerobic, 37 °C. In short, it runs like this:
as §1
With `CCCC(C)(COC(N)=O)COC(=O)NC(C)C` (centres undefined) [Carisoprodol], the growth came to 1.01.
Same read-out and setting: for `CCC1(c2cccc(O)c2)CCCCN(C)C1` (centres undefined) [Meptazinol hydrochloride] the value was 1.03; for `CC(C)(C)NCC(O)c1ccccc1Cl` (centres undefined) [Tulobuterol hydrochloride], 1.07.
The same measure, in the same setting: for `C[C@]12CCC(=O)C(O)=C1CC[C@@H]1[C@@H]2CC[C@]2(C)C(=O)CC[C@@H]12` [Formestane] the value was 0.965; for `C=C(C)[C@@H]1[C@H]2OC(=O)[C@@H]1[C@]1(O)C[C@H]3O[C@]34C(=O)O[C@H]2[C@]14C` [Picrotoxinin], 0.983.
`CCOc1cc(Oc2ccc(C(F)(F)F)cc2Cl)ccc1[N+](=O)[O-]`: the growth was 0.996.
As for `O=C(O)C(F)(F)C(F)(F)C(F)(F)C(F)(F)C(F)(F)C(F)(F)C(F)(F)C(F)(F)C(F)(F)F` [PFDeA (Perfluorodecanoic acid)], the growth was found to be 1.04.
Still for that read-out and setting: for `CC[C@@H](CO)NC(=O)[C@@H]1C=C2c3cccc4[nH]cc(c34)C[C@H]2N(C)C1` [Methylergometrine maleate] the value was 1.03.
Still for that read-out and setting: for `O=C(O)C(F)(F)C(F)(F)C(F)(F)C(F)(F)C(F)(F)C(F)(F)C(F)(F)F` [PFOA (Perfluorooctanoic acid)] the value was 1.02; for `COc1ccc2c(c1)[C@]13CCCC[C@@H]1[C@H](C2)N(C)CC3` [Dextromethorphan hydrobromide monohydrate], 0.975; for `CCOP(=S)(OCC)Oc1cc(C)nc(C(C)C)n1`, 1.01.
On the same count and under the same terms, as for `CC(=O)NC1CCSC1=O` (centres undefined) [Citiolone], the figure is 0.993; as for `CCCCN(CCCC)N=O` [DBNA (N-nitrosodibutylamine)], 0.729.
Take `CC[C@H](C)[C@H]1O[C@]2(C=C[C@@H]1C)C[C@@H]1C[C@@H](C/C=C(\C)[C@@H](O[C@H]3C[C@H](OC)[C@@H](O[C@H]4C[C@H](OC)[C@@H](O)[C@H](C)O4)[C@H](C)O3)[C@@H](C)/C=C/C=C3\CO[C@@H]4[C@H](O)C(C)=C[C@@H](C(=O)O1)[C@]34O)O2.CO[C@H]1C[C@H](O[C@H]2[C@H](C)O[C@@H](O[C@@H]3/C(C)=C/C[C@@H]4C[C@@H](C[C@]5(C=C[C@H](C)[C@@H](C(C)C)O5)O4)OC(=O)[C@@H]4C=C(C)[C@@H](O)[C@H]5OC/C(=C\C=C\[C@@H]3C)[C@]54O)C[C@@H]2OC)O[C@@H](C)[C@@H]1O`: the growth turned out to be 1.01.
Consider `C=CCC1(CC(C)C)C(=O)NC(=O)NC1=O` [Butalbital], for which the growth came out at 1.04.
Regarding `NCC(CC(=O)O)c1ccc(Cl)cc1` (centres undefined) [Baclofen], the growth was 1.17.
Take `N#Cc1cc(Br)c(O)c(Br)c1`: the growth was found to be 0.821.
For `N#CC(CCc1ccc(Cl)cc1)(Cn1cncn1)c1ccccc1` (centres undefined), the growth amounted to 1.08.
For the compound `CN(C)C(=O)Oc1ccc[n+](C)c1` [Pyridostigmine iodide], the growth worked out at 0.975.
Still for that read-out and setting: as for `CC(C)C[C@H](CN)CC(=O)O` [Pregabalin], the figure is 0.982; as for `Clc1ccc(C(OCCN2CCCCC2)c2ccccc2)cc1` (centres undefined) [Cloperastine hydrochloride], 1.07; as for `O=[N+]([O-])c1ccc2ccc3cccc4ccc1c2c34` [1-Nitropyrene], 1.04.
Take `COCC(=O)N(c1c(C)cccc1C)C(C)C(=O)OC` (centres undefined): the growth was found to be 1.02.
Still for that read-out and setting: as for `CCCN1C[C@H](CSC)C[C@@H]2c3cccc4[nH]cc(c34)C[C@H]21` [Pergolide mesylate], the figure is 0.953.
With `COc1cc(OC)nc(NC(=O)NS(=O)(=O)c2ncccc2C(=O)N(C)C)n1`, the growth was 1.03.
As for `CNC(C)(C)Cc1ccccc1` [Mephentermine hemisulfate], the growth was found to be 0.976.
`CC1(C)C(C=C(Cl)Cl)C1C(=O)OC(C#N)c1ccc(F)c(Oc2ccccc2)c1` (mixture of isomers): the growth turned out to be 1.01.
Still for that read-out and setting: for `CCC1(CC)C(=O)C=CNC1=O` [Pyrithyldione] the value was 0.977.
In the case of `COP(=S)(OC)Oc1nc(Cl)c(Cl)cc1Cl`, the growth is 0.989.
On the same count and under the same terms, as for `Nc1nc(N)nc(NC2CC2)n1` [Cyromazine], the figure is 1.02.
For the compound `ClC1C(Cl)C(Cl)C(Cl)C(Cl)C1Cl` (centres undefined), the growth came out at 1.
The same measure, in the same setting: for `CCCN(CCC)C(=O)SCc1ccccc1` the value was 1; for `Cc1ccccc1[N+](=O)[O-]` [2-Nitrotoluene], 0.993.
Still for that read-out and setting: for `c1cc2ccc3cccc4ccc(c1)c2c34` [Pyrene] the value was 0.96; for `COc1cccc(C2(O)CCCCC2CN(C)C)c1` (centres undefined) [Tramadol hydrochloride], 0.988; for `NC(=O)CN1CC(O)CC1=O` (centres undefined) [Oxiracetam], 0.994.
The same measure, in the same setting: for `O=C(NC(=O)c1c(F)cccc1F)Nc1ccc(Cl)cc1` the value was 0.979.
